Structures are written as SMILES. The whole screen tested about 63,000 compounds, of which about 1,100 (1.7%) were called active. The entries come from a sample that favours actives as a whole. Potency and affinity values are given separately. A number with no mark means an inactive call.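 How the source made its calls: active means compounds whose percent cytotoxicity in the single-dose primary screen, scaled between solvent and toxic-drug controls, exceeds 50; inactive means the rest.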

This experiment is described as follows: cytotoxicity in KRAS-transformed pancreatic duct cells, primary screen, cell-based, fluorescence, HTS (AID 431).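 Further: 0% = DMSO solvent wells and 100% = doxorubicin-treated wells.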 Conditions: HPDE-C7K KRASV12 cells, Alamar Blue viability, 48 h; at 10 µM; hits give high values. Background: Resazurin is reduced to fluorescent resorufin, in cell work by metabolically active cells.
Turning to `Cc1ccc(S(=O)(=O)c2c(N)n(/N=C/c3ccco3)c3nc4ccccc4nc23)cc1C`, the cytotoxicity was 8.5%. To `Cc1ccc(Cn2c(CN3CC(C)OC(C)C3)nc3c2c(=O)n(C)c(=O)n3C)cc1` (stereo unspecified) belongs -6.7%.

As for `Cc1ccc(C)c(Cn2c(=O)n(CCCC(=O)NCc3ccco3)c(=O)c3ccccc32)c1`, the cytotoxicity is 56.3% (active). To `CCCCN(CC)S(=O)(=O)c1ccc(C(=O)Nc2nnc(COC)o2)cc1` belongs 3.4%; to `Cc1ccc(S(=O)(=O)Nc2ccc3nc(N)sc3c2)cc1`, 4.4%. As for `Cn1c(SCC(=O)Nc2ccc3c(c2)OCCO3)nnc1-c1ccco1`, the cytotoxicity was 10.1%. With `O=C(Nc1sc2c(c1C(=O)O)CCC2)c1cccs1` the figure was 5.8%; with `CC(=O)c1c(N2CCCCC2)nc(=O)n(-c2ccccc2)c1C`, -16.3%; with `O=c1/c(=C\c2cccnc2)sc2nc3ccccc3n12`, -13.6%.

For `CCOc1cc(C(=O)N2CCc3cc(OC)c(OC)cc3C2)ccc1OC(F)F`, the cytotoxicity was 89.4% (active).

As for `COc1cccc(OC)c1-c1nn2c(-c3cc(-c4ccccc4)n[nH]3)nnc2s1`, the cytotoxicity was 58.4% (active).

Regarding `O=C(Nc1nnc(-c2ccccc2Cl)o1)c1ccc(S(=O)(=O)N2CCCCCC2)cc1`, the cytotoxicity was 43.8%. To `CN(Cc1ccco1)C(=O)Cn1c(=O)oc2cc(S(=O)(=O)NCc3ccccc3)ccc21` belongs 13.3%.

Regarding `Cc1nc2ccccc2c(=O)n1/N=C/c1ccc(O)cc1`, the cytotoxicity was 24.4%. Turning to `CC1CN(S(=O)(=O)c2ccc(NC(=O)c3ccco3)cc2)CC(C)O1` (stereo unspecified), the cytotoxicity is -0.1%. With `O=C(Cc1cccs1)N1CCCC(c2nc3c(nnn3Cc3ccc(F)cc3)c(=O)[nH]2)C1` (stereo unspecified) the figure was 8.4%; with `C/C=C/c1ccc(OC)c(OC(C)=O)c1`, 1.5%; with `O=c1oc(-c2cccs2)nc2sc3c(c12)CCC3`, 33%. To `Cn1c(NCCCO)nc2c(c1=O)C1(CCCCC1)Cc1ccccc1-2` belongs 51.9% (active); to `CCN(CC)C(=O)CSc1ncnc2c1nnn2-c1ccc(OC)cc1`, -10.4%.

Turning to `O=C(c1cccs1)n1cc(C(=S)N2CCOCC2)c2ccccc21`, the cytotoxicity is 10%. With `CC(c1ccco1)N(C(=O)C12CC3CC(CC(C3)C1)C2)c1ccccn1` (stereo unspecified) the figure was -19.3%. For `Cc1ccc(C2C3=C(CC(C)(C)CC3=O)Nc3n[nH]c(C)c32)cc1` (stereo unspecified), the cytotoxicity was -5.7%. With `CCOC(=O)CC(=O)CSC1=C(C#N)C(c2ccccc2OC)CC(=O)N1` (stereo unspecified) the figure was 70.2% (active). To `OCCN(Cc1ccccc1)Cc1ccccc1F` belongs -13.3%. To `CCOC(=O)CSc1nc(N)c(C#N)c(-c2ccc(OC)cc2)c1C#N` belongs -14.8%.

The values are drawn from PubChem BioAssay AID431 (Sanford-Burnham Center for Chemical Genomics, 2006).
